# Measured values taken from PubChem BioAssay (NCI).
# Compounds without any hit were thinned out: in the full panel of roughly 83,000, 20% have a hit.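 Testing used 96-well plates and a 48-hour single-concentration exposure. Example: -40 means 40% of the starting cells died.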 Unmarked numbers belong to inactive results. The source made the active and inactive calls. Rule for the calls: active = growth percent below 10; inactive = the rest.
# Tested on: MDA-MB-468 breast
# Assay: NCI-60 one-dose screen, 48 h (100 = growth as untreated, 0 = no growth, -100 = all killed)
# Details: 10 µM unless noted
row,SMILES,growth
1,COc1cc(-c2c3c(cn2S(=O)(=O)c2ccccc2)-c2nc(N)sc2CC3)cc(OC)c1OC,23.4%
2,Clc1ccc(CNc2ccc3nc(CCC4CCCCC4)[nH]c3c2)cc1,-43.5% (active)
3,SCc1ccc(CS)cc1,111%
4,Cc1ccccc1CNc1ccc(N2CCOCC2)cc1,97.8%
5,C=CCn1c(C)nc2cc(Nc3nc(N4CCCC4)nc4nc[nH]c34)ccc21,51.1%
6,CCCCCCCCCCCCc1ccc(C(=O)/C=C/C(=O)O)cc1,-9.53% (active)
7,O=S(=O)(Nc1ccc(OC(F)F)cc1)c1ccc(-c2cnc(C3CC3)o2)cc1,-9.07% (active)
8,Cc1cccc(NC(=O)N/C(N)=N/c2nc3ccccc3s2)c1,17.8%
